Drawing on paper PMC4081100, “A DNA-binding-site landscape and regulatory network analysis for NAC transcription factors in Arabidopsis thaliana”, this text covers binding signal for 15 sequences.

Test in all cases: universal protein binding microarray (PBM); transcription factors of Arabidopsis thaliana; high values mean tight binding
Holding throughout (settings): protein: recombinant; tags: GST; chain copies: 2; dsDNA, one strand shown

The target in assay [1] is T1, GST-ANAC092(1-176) (Arabidopsis thaliana, UniProt Q9FKA0 1-176).
T1 sequence: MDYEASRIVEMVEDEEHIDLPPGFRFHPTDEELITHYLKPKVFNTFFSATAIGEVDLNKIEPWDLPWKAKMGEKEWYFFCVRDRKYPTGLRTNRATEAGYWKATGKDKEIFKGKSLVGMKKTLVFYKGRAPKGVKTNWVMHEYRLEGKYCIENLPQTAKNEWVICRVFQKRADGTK
In a few lines: (§1)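 Cells were induced to make GST-tagged NAC-domain, full-length or DNA-binding-domain proteins, and zinc acetate was added for zinc-finger proteins. These proteins were purified on glutathione–Sepharose 4B, quantified by A280 or anti-GST western blot, and applied in duplicate at 200 to 500 nM final to custom all-10-mer Agilent 4 × 180K arrays that primer extension had made double-stranded. Binding is given as the normalised enrichment score (E-score) for scored gapped and ungapped 8-mers.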

Assay [2] concerns the target GST-NTL6(1-168) (Arabidopsis thaliana, UniProt Q9SCK6 1-168). In a few lines:
as §1

The target in assay [3] is T2, GST-ATAF1 NAC domain (Arabidopsis thaliana, UniProt Q39013 7-158).
T2 sequence: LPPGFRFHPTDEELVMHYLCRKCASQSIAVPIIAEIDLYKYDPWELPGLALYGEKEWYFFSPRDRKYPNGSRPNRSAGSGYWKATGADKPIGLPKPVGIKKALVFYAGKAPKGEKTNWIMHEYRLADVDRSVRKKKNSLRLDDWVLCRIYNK
In a few lines:
as §1

Assay [4] concerns the target T3, GST-ANAC092(1-285) full length (Arabidopsis thaliana, UniProt Q9FKA0 1-285).
T3 sequence: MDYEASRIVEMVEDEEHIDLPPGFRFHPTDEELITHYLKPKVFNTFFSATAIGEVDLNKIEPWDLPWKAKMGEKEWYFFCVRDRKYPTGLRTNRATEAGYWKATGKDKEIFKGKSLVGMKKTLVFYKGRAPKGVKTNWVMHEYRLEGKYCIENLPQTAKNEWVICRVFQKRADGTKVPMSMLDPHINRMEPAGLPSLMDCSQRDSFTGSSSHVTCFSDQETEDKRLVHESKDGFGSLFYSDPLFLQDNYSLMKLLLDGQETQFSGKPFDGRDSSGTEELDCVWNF
In outline:
as §1

The target in assay [5] is T4, GST-NTL8 NAC domain (Arabidopsis thaliana, UniProt Q9XIN7 14-156).
T4 sequence: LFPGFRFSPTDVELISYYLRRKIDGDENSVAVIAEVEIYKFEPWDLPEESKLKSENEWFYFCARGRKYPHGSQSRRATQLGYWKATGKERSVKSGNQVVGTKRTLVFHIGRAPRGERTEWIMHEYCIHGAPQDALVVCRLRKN
In a few lines: as §1

Assay [6] has as its target T5, GST-SND1(1-203) (Arabidopsis thaliana, UniProt Q9LPI7 1-203).
T5 sequence: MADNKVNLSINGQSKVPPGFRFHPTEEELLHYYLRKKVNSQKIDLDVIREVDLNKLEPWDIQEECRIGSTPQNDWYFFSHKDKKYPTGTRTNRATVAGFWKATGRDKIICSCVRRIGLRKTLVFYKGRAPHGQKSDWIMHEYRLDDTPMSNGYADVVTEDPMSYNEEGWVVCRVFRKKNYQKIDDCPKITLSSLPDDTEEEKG
In outline:
as §1

Assay [7] has as its target T6, GST-VND3 NAC domain (Arabidopsis thaliana, UniProt Q9FH59 12-162).
T6 sequence: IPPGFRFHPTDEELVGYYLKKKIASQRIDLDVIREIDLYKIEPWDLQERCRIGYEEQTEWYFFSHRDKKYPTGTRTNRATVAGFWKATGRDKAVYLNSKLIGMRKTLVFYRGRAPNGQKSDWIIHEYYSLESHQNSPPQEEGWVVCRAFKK
In a few lines:
as §1

Assay [8] concerns the target T7, GST-VND7 NAC domain (Arabidopsis thaliana, UniProt Q9C8W9 9-158).
T7 sequence: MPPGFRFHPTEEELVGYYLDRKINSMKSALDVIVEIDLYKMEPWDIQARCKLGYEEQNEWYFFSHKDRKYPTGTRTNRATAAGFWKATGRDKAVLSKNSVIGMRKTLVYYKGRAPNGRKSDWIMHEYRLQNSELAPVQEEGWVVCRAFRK
In outline:
as §1

Assay [9] has as its target T8, GST-ANAC019 NAC domain (Arabidopsis thaliana, UniProt Q9C932 14-162).
T8 sequence: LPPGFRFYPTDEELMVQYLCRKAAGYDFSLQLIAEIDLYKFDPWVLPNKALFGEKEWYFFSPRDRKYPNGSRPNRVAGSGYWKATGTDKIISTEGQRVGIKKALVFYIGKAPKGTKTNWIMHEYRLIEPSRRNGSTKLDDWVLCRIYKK
In a few lines: as §1

In assay [10] the target is T9, GST-ANAC055(1-171) (Arabidopsis thaliana, UniProt Q9LDY8 1-171).
T9 sequence: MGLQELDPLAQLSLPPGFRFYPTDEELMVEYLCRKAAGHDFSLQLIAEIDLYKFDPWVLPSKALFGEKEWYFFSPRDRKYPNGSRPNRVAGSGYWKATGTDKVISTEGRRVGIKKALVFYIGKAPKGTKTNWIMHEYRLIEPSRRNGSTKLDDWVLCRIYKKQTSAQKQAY
In a few lines:
as §1

In assay [11] the target is T10, GST-NAP(1-166) (Arabidopsis thaliana, UniProt O49255 1-166).
T10 sequence: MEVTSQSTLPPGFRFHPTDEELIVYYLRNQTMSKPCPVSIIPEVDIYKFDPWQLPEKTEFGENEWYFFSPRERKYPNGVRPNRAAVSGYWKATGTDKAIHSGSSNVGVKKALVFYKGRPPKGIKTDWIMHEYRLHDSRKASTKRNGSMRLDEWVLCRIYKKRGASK
In a few lines:
as §1

The target of assay [12] is T11, GST-NST2(1-184) (Arabidopsis thaliana, UniProt Q9M274 1-184).
T11 sequence: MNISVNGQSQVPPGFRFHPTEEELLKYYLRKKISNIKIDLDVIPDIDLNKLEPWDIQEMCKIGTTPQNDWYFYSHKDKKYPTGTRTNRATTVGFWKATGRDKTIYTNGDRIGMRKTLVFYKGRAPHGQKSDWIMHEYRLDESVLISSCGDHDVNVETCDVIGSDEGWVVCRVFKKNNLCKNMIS
In outline: as §1

GST-NTL6(1-168), sequence (Q9SCK6 1-168): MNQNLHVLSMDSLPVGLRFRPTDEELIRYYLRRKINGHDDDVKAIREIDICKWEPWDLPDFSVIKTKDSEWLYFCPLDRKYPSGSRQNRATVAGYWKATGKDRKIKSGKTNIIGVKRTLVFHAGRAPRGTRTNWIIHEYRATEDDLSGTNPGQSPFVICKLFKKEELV

In the case of GAGGAAAA, the binding signal came out at 0.152 E-score in [1]; 0.188 E-score in assay [2]; 0.1 E-score in [3]; 0.152 E-score in assay [4]; 0.402 E-score in [5]; 0.142 E-score in assay [6]. For the same sequence, the binding signal in [7] came out at 0.12 E-score; in [8] it was 0.114 E-score.
For the sequence AGCGTGTA, the binding signal was found to be 0.418 E-score in assay [1]; 0.0634 E-score in assay [9]; 0.112 E-score in assay [10]; 0.136 E-score in assay [3]; 0.436 E-score in assay [4]; 0.198 E-score in assay [11]. Moreover, the binding signal in assay [12] was 0.22 E-score; in assay [6] it was 0.274 E-score; in assay [7], 0.129 E-score; in assay [8], 0.163 E-score.
Turning to ATACACGC, the binding signal came out at 0.39 E-score in assay [1]; 0.19 E-score in [9]; 0.185 E-score in assay [10]; 0.21 E-score in assay [3]; 0.423 E-score in assay [4]; 0.256 E-score in assay [11]. In addition, the binding signal in assay [12] stood at 0.167 E-score; in assay [6] it was 0.0978 E-score; in [7] it was 0.167 E-score; in assay [8] it was 0.0693 E-score.
With ATGCGTGC, the binding signal in assay [1] is 0.429 E-score; in assay [9], 0.276 E-score; in [10], 0.217 E-score; in [3], 0.21 E-score; in assay [4], 0.452 E-score; in assay [11] it was 0.273 E-score. For the same sequence, the binding signal in assay [12] stood at 0.221 E-score; in assay [6], 0.292 E-score; in assay [7], 0.191 E-score; in assay [8], 0.138 E-score.
As to ACGTCTCT, the binding signal in [1] worked out at 0.0939 E-score; in assay [9] it was 0.451 E-score; in assay [10] it was 0.412 E-score; in [3], 0.452 E-score; in assay [4] it was 0.243 E-score; in assay [11] it was 0.381 E-score. Further, the binding signal in assay [12] turned out to be 0.175 E-score; in assay [6], 0.0793 E-score; in assay [7], 0.418 E-score; in assay [8] it was 0.442 E-score.
For the sequence GCGTGTGA, the binding signal in assay [1] worked out at 0.374 E-score; in [9], 0.191 E-score; in assay [10], 0.23 E-score; in [3], 0.226 E-score; in [4] it was 0.419 E-score; in assay [11], 0.145 E-score. The binding signal in assay [12] was determined as 0.189 E-score; in assay [6], 0.17 E-score; in assay [7], 0.14 E-score; in assay [8], 0.0819 E-score.
For AAGGGAAA, the binding signal was 0.195 E-score in [1]; 0.166 E-score in assay [2]; 0.166 E-score in assay [3]; 0.0848 E-score in assay [4]; 0.476 E-score in assay [5]; 0.117 E-score in assay [6]. Further, the binding signal was determined as 0.0609 E-score in [7] and 0.0885 E-score in assay [8].
As for AAACACGC, the binding signal in assay [1] was 0.415 E-score; in [9], 0.261 E-score; in assay [10] it was 0.262 E-score; in [3], 0.233 E-score; in [4] it was 0.442 E-score; in assay [11], 0.225 E-score. The binding signal in assay [12] came to 0.198 E-score; in assay [6] it was 0.259 E-score; in assay [7], 0.201 E-score; in assay [8], 0.21 E-score.
Turning to CACACGTC, the binding signal in [1] came to 0.33 E-score; in assay [9], 0.214 E-score; in assay [10], 0.221 E-score; in [3] it was 0.248 E-score; in assay [4], 0.405 E-score; in assay [11], 0.172 E-score. The binding signal is 0.079 E-score in assay [12], 0.157 E-score in assay [6], 0.199 E-score in assay [7] and 0.176 E-score in [8].
For TGAAGTAA, the binding signal in assay [1] amounted to 0.242 E-score; in assay [2], 0.377 E-score; in assay [10], 0.155 E-score; in assay [3] it was 0.169 E-score; in assay [4], 0.323 E-score; in assay [12], 0.324 E-score. In addition, the binding signal was determined as 0.437 E-score in assay [5], 0.424 E-score in assay [6], 0.131 E-score in assay [7] and 0.132 E-score in assay [8].
For ATGCCGTG, the binding signal in assay [1] worked out at 0.417 E-score; in assay [9], 0.453 E-score; in [10] it was 0.418 E-score; in assay [3], 0.35 E-score; in assay [4], 0.443 E-score; in [11] it was 0.397 E-score. The results for the binding signal in assay [6], in assay [7] and in assay [8] were 0.111 E-score, 0.399 E-score and 0.447 E-score, respectively.
Regarding ATACGTTA, the binding signal came to 0.443 E-score in [1]; 0.074 E-score in [9]; 0.139 E-score in [10]; 0.273 E-score in [3]; 0.451 E-score in assay [4]; 0.169 E-score in assay [11]. Further, the binding signal was found to be 0.214 E-score in [12], 0.433 E-score in assay [6], 0.274 E-score in assay [7] and 0.146 E-score in assay [8].
With ACACGTTA, the binding signal in [1] turned out to be 0.482 E-score; in [9], 0.165 E-score; in [10], 0.3 E-score; in assay [3], 0.35 E-score; in assay [4] it was 0.485 E-score; in assay [11], 0.222 E-score. Moreover, the binding signal in [12] amounted to 0.358 E-score; in assay [6], 0.413 E-score; in assay [7], 0.277 E-score; in assay [8], 0.237 E-score.
For ATTTCGTG, the binding signal in assay [1] was 0.389 E-score; in assay [9] it was 0.174 E-score; in assay [10], 0.22 E-score; in assay [3] it was 0.154 E-score; in [4], 0.422 E-score; in assay [11], 0.133 E-score. In addition, the binding signal in assay [12] amounted to 0.136 E-score; in [6] it was 0.109 E-score; in assay [7] it was 0.191 E-score; in assay [8], 0.157 E-score.
For TGGCGTAA, the binding signal in assay [1] is 0.44 E-score; in assay [9], 0.0928 E-score; in [10], 0.127 E-score; in [3], 0.16 E-score; in assay [4], 0.439 E-score; in [11], 0.101 E-score. Also, the binding signal in assay [12] turned out to be 0.346 E-score; in assay [6], 0.482 E-score; in assay [7], 0.191 E-score; in assay [8] it was 0.246 E-score.
